Unmarked numbers belong to inactive results. A call without a number means that no potency is given here. For part of these data: Potency and affinity values are given separately. Calls of active or inactive are those of the source. Unless noted, the rule behind the calls is not given here.
Assays:
[1] = antimalarial activity against Dd2 strain (AID 2302;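 active = growth inhibition above 50% at the single 2 µM test dose, taken to imply half-maximal potency below 2 µM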); conditions: P. falciparum Dd2 in RBCs, LDH growth readout, 72 h; at 2 µM; active compounds read high
[2] = human hepatoma cell viability loss – ATP luminescence, cytotoxicity control for P. falciparum antimalarial project, primary screen (AID 2303;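 active = inhibition above 50%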); conditions: HepG2 viability, 24-48 h, at 10 µM, active compounds read high
[3] = target: L-lactate dehydrogenase (Plasmodium falciparum (isolate CDC / Honduras)) (UniProt Q27743); experiment: PfLDH activity inhibition – cell lysate, 3D7 strain, counter-screen for P. falciparum growth inhibition project (AID 2304); conditions: P. falciparum 3D7 crude extract, LDH APAD/NBT absorbance; at 2 µM; active compounds read high
[4] = inhibition of 3D7 malaria parasite growth – strain 3D7 (AID 2306); conditions: P. falciparum 3D7 erythrocytic growth, LDH absorbance, 72 h; at 2 µM; active compounds read high
[5] = target: Calcium-dependent protein kinase 1 (Plasmodium falciparum (isolate 3D7)) (UniProt P62344); experiment: PfCDPK1 kinase inhibitors, biochemical, TCAMS library (AID 1159585; cut-off not given, nearly all actives have IC50 up to about 0.98 µM;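 note: inhibitors leave more ATP so luminescence rises with inhibition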); conditions: recombinant PfCDPK1, Kinase-Glo ATP depletion luminescence
[6] = target: Plasmodium falciparum protein kinase 6 (PK6, PF3D7_1337100) (UniProt Q8IDW1); experiment: PfPK6 kinase inhibitors, biochemical, TCAMS library (AID 1159586); conditions: recombinant PfPK6, Kinase-Glo ATP depletion luminescence
[7] = target: Protein kinase 7 (PK7), Plasmodium falciparum 3D7 (PF3D7_0213400) (UniProt Q7YTF7); experiment: inhibition of Plasmodium PK7 catalytic activity – biochemical, TCAMS antimalarial set, Kinase-Glo luminescence (AID 1159587); conditions: recombinant PfPK7, Kinase-Glo ATP depletion luminescence
[8] = target: Calcium-dependent protein kinase 4 (Plasmodium falciparum (isolate 3D7)) (UniProt Q8IBS5); experiment: PfCDPK4 kinase inhibitors, biochemical, TCAMS library (AID 1159588; cut-off not given, nearly all actives have IC50 up to about 0.91 µM); conditions: recombinant PfCDPK4, Kinase-Glo ATP depletion luminescence
Sequence of Calcium-dependent protein kinase 4 (Plasmodium falciparum (isolate 3D7)) (Q8IBS5 whole entry, looked up): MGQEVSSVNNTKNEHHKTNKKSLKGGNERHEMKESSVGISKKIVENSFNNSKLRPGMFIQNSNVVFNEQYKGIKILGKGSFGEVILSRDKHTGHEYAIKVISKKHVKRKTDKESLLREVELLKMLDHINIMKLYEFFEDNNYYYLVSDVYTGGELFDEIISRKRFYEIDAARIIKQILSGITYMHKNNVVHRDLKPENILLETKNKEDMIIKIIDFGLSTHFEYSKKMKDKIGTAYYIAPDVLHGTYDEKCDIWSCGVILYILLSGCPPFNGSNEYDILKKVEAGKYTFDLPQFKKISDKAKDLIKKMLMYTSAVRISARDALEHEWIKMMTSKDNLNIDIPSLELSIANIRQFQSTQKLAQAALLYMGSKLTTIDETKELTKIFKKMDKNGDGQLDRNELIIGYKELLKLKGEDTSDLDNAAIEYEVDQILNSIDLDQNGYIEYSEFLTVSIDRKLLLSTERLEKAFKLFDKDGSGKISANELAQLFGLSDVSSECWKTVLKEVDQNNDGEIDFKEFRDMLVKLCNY

Sequence of Protein kinase 7 (PK7), Plasmodium falciparum 3D7 (PF3D7_0213400) (Q7YTF7 1-343): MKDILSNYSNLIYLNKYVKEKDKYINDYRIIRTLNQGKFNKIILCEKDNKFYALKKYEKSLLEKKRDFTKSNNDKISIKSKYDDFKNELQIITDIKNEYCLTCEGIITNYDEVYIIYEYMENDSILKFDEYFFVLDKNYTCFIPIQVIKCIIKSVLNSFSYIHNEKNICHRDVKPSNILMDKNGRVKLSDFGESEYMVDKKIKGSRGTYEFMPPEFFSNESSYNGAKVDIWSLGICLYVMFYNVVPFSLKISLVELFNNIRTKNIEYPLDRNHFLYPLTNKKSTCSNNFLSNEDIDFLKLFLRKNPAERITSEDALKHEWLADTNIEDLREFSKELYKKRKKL
Sequence of L-lactate dehydrogenase (Plasmodium falciparum (isolate CDC / Honduras)) (Q27743 whole entry, looked up): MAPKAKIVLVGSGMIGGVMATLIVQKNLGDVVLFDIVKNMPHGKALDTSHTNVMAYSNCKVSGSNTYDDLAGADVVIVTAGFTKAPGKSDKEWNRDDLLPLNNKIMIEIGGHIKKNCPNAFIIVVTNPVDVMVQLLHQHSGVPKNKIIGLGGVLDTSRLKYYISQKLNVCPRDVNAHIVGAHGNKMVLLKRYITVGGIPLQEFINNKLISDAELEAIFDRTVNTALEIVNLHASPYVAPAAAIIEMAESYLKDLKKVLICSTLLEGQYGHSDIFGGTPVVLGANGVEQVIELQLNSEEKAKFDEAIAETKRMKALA
Sequence of Calcium-dependent protein kinase 1 (Plasmodium falciparum (isolate 3D7)) (P62344 whole entry, looked up): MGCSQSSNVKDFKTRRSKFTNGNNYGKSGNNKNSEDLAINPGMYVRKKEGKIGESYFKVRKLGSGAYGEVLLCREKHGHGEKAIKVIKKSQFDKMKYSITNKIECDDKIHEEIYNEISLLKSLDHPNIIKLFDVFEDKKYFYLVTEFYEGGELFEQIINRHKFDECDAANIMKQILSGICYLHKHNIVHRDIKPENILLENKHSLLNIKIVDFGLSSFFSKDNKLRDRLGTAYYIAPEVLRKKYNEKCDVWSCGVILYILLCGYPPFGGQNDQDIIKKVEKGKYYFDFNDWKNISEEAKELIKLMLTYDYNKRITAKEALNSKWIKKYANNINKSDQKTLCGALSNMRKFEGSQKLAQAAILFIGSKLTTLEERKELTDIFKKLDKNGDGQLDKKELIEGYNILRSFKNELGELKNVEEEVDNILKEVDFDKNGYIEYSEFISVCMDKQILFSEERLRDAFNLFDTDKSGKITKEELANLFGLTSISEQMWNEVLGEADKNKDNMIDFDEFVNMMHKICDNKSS
Sequence of Plasmodium falciparum protein kinase 6 (PK6, PF3D7_1337100) (Q8IDW1 1-305): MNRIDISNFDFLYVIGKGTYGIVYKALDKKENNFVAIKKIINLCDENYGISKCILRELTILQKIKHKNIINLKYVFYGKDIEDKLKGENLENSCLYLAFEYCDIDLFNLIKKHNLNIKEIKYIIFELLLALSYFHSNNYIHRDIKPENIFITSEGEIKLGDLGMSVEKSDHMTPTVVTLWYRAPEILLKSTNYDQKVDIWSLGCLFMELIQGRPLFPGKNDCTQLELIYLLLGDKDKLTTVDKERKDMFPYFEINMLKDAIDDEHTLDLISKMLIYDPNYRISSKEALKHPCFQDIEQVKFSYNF

Compound	growth inhibition [1]	inhibition [2]	inhibition [3]	growth inhibition [4]	outcome [5]	outcome [6]	outcome [7]	outcome [8]
COC(=O)c1cc(OC)c(OC)cc1NC(=O)NC12CC3CC(CC(C3)C1)C2	3%	6%	6%	94% (active)	inactive	inactive	inactive	inactive
COc1ccc(OC)c(-c2ccc(=O)n(CC(=O)Nc3cccc4ccccc34)n2)c1	95% (active)	-9%	3%	101% (active)	inactive	inactive	inactive	inactive
Cc1cc(N[C@@H](CC(C)C)C(=O)Nc2ccccc2)nc(Nc2ccccc2)n1	93% (active)	-2%	-1%	99% (active)	inactive	inactive	inactive	inactive
O=C(c1ccco1)N1CCN(c2nc(-c3ccc(Cl)cc3)nc3ccccc23)CC1	91% (active)	13%	5%	96% (active)	inactive	inactive	inactive	inactive
Cc1ccccc1C1CCN(c2ccc(NC(=O)c3ccc(Cl)nc3)cc2)CC1	82% (active)	43%	-2%	92% (active)	inactive	inactive	inactive	inactive
Cc1c(CC(=O)NCCC2CCN(CCCCCNC(=O)/C=C/c3ccc(Cl)c(Cl)c3)CC2)sc2ccc(Cl)cc12	8%	59% (active)	0%	92% (active)	inactive	inactive	inactive	inactive
CCC(=O)Oc1ccc(NC(=O)c2cccc(OC)c2)cc1	3%	17%	6%	98% (active)	inactive	inactive	inactive	inactive
O=C(Nc1ccon1)c1cc(-c2cccnc2)nc2ccc(Cl)cc12	76% (active)	-4%	6%	98% (active)	inactive	inactive	inactive	inactive
O=C(Nc1ccc2ccccc2c1)N1CCC(NCc2cccc([N+](=O)[O-])c2)CC1	-3%	-1%	2%	98% (active)	inactive	inactive	inactive	inactive
CCC(CO)NCC(O)Cn1c2ccc(Br)cc2c2cc(Br)ccc21 (configuration not stated)	87% (active)	18%	-6%	100% (active)	inactive	inactive	inactive	inactive
CCn1ccc2c(N3CCCC3=O)cc(C(=O)N[C@@H](Cc3ccccc3)[C@H](O)CNC(C)(C)CCCC(C)C)cc21	98% (active)	11%	-3%	96% (active)	inactive	inactive	inactive	inactive
CCOc1cc(C(=O)NCc2cc(Cl)cc(Cl)c2)ccc1-c1nc2ccc(Cl)cc2[nH]1	5%	1%	-3%	101% (active)	inactive	inactive	inactive	inactive
Fc1cccc(Cn2ncc3cc(Nc4ncnc5sc(C#Cc6ncc[nH]6)cc45)ccc32)c1	30%	31%	0%	101% (active)	inactive	inactive	inactive	inactive
COCCNCc1ncsc1-c1ccc2c(Nc3ccc(Oc4ccccc4)cc3)ccnc2c1	93% (active)	34%	-7%	91% (active)	inactive	inactive	inactive	inactive
CCN(CCCN1CCCCC1)c1cc(C)nc(Nc2ccc(Cl)cc2)n1	82% (active)	23%	-2%	101% (active)	inactive	inactive	inactive	inactive
CC(C)(C)OC(=O)NCCc1cccc(-c2c[nH]c3ncc(-c4cccc(NS(C)(=O)=O)c4)cc23)c1	71% (active)	16%	-3%	97% (active)	inactive	inactive	inactive	inactive
Cc1nc2ccc3ccc(CNc4ccc(C#N)cc4)cc3c2c(=O)[nH]1	56% (active)	55% (active)	8%	84% (active)	inactive	inactive	inactive	inactive
Cc1cccc2[nH]c(-c3cccc(-c4cccc(NC(=O)c5cnccc5C(F)(F)F)c4)c3)nc12	47%	7%	-11%	98% (active)	inactive	inactive	inactive	inactive
CC[C@H](C)CNC(=O)c1cncc(-c2ccc(CN3CCC(N4CCCC4)CC3)cc2)c1	100% (active)	-8%	3%	101% (active)	inactive	inactive	inactive	inactive
CC(Cc1ccc(NC(=O)c2ccc(CC(C)NCc3ccc(Cl)c(Cl)c3)cc2)cc1)NCCc1cccc(Cl)c1 (configuration not stated)	33%	26%	4%	92% (active)	inactive	inactive	inactive	inactive

Compound	growth inhibition [1]	inhibition [2]	inhibition [3]	growth inhibition [4]	outcome [5]	outcome [6]	outcome [7]	outcome [8]
CC(C)CNCc1cccc(-c2cccc(CNc3ccc4ncccc4c3)c2)c1	28%	23%	6%	92% (active)	inactive	inactive	inactive	inactive
COc1ccc(NC(=O)CCNc2cc(C)nc(NCCc3ccc(F)cc3)n2)cc1	3%	27%	1%	98% (active)	inactive	inactive	inactive	inactive
CCCCCc1cc(O)c2c(c1)OC(C)(C)C=C2C1=CCN(Cc2ccsc2)CC1	48%	20%	-1%	98% (active)	inactive	inactive	inactive	inactive
CC(=O)NCCNc1nccc(N2CCc3ncnc(Nc4ccc(OCc5ccccn5)c(Cl)c4)c3C2)n1	99% (active)	-12%	10%	99% (active)	inactive	inactive	inactive	inactive
CCCCc1ccc(-c2c(N)nc(N)nc2CC)cc1	0%	63% (active)	-1%	95% (active)	inactive	inactive	inactive	inactive
CC(C)Oc1ccc(N2CCN(CCCCNC(=O)c3ccc(NC(=O)c4ccc(Cl)cc4)cc3)CC2)c(OC(C)C)c1	85% (active)	31%	1%	102% (active)	inactive	inactive	inactive	inactive
CC(C(=O)N1CCCC1)N1CCN(S(=O)(=O)c2ccc(C(C)(C)C)cc2)CC1 (configuration not stated)	86% (active)	4%	0%	98% (active)	inactive	inactive	inactive	inactive
Clc1ccc(CNCC2CCN(CC3CCCCC3)CC2)cc1Cl	6%	18%	4%	92% (active)	inactive	inactive	inactive	inactive
OCCN1CCN(c2ccc(Nc3ccnc4cc5ccccc5cc34)cc2)CC1	100% (active)	98% (active)	-1%	100% (active)	inactive	inactive	inactive	inactive
CCOc1cc(Br)c(C(C)NC(=O)c2ccccc2)cc1OCC (configuration not stated)	10%	-2%	5%	92% (active)	inactive	inactive	inactive	inactive
CCC(CC)CN1C(=O)C(c2ccccc2)(c2ccccc2)N=C1N	81% (active)	14%	-3%	97% (active)	inactive	inactive	inactive	inactive
CN(C)Cc1ccc2nc(-c3cccc(Cc4cc(Cl)ccc4OCc4ccc(Cl)cc4F)n3)[nH]c2c1	26%	43%	1%	93% (active)	inactive	inactive	inactive	inactive
COc1ccc2nccc([C@@H](O)CN3CCC(NC(=O)C(c4cc5ccccc5o4)N4CCN(c5ccccc5OC)CC4)CC3)c2c1 (some centres not stated)	83% (active)	14%	-5%	99% (active)	inactive	inactive	inactive	inactive
COc1c(C2CCN(CCCCNC(=O)c3ccc(-c4ccc(Cl)cc4)cn3)CC2)ccc2c1CCCC2	14%	100% (active)	-3%	93% (active)	inactive	inactive	inactive	inactive
NC(N)=NN=CC(=O)Nc1cc([N+](=O)[O-])cc([N+](=O)[O-])c1	-2%	-5%	-4%	100% (active)	inactive	inactive	inactive	inactive
COc1c(C2CCN(CCN3CCC(NC(=O)c4ccc(-c5ccc(C(F)(F)F)cc5)cc4)CC3)CC2)ccc2c1CCCC2	35%	42%	0%	82% (active)	inactive	inactive	inactive	inactive
COc1ccc(CC(=O)NC(CCCN2CCC(c3ccccc3)CC2)c2ccc(Cl)c(Cl)c2)cc1OC (configuration not stated)	57% (active)	28%	-7%	82% (active)	inactive	inactive	inactive	inactive
Cc1cccc2[nH]c(-c3ccc(-c4cccc(NC(=O)c5cnccc5C(F)(F)F)c4)cc3)nc12	13%	25%	0%	84% (active)	inactive	inactive	inactive	inactive
O=C(Nc1cccc(CN2CCCN(Cc3cccc(F)c3)CC2)c1)c1ccc(Cl)c(Cl)c1	6%	28%	-1%	85% (active)	inactive	inactive	inactive	inactive

From PubChem BioAssay
